Screens: PubChem BioAssay, National Center for Advancing Translational Sciences (NCATS)
The list is not random: actives were taken first. Their share in the collection is about 6.5%.
Giardia kill = kills Giardia lamblia | activity change, % at 7.66 µM, hits read low | Giardia lamblia trophozoite viability | 340,000 tested, 0.15% active | AID 540267; in the data active means activity change below about -80%; inconclusive means between about -30% and that limit;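 further: parasites exposed to compound for two days anaerobically before the ATP read; on the % scale 0 is the no-effect control and ±100 the full control effect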
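Compounds were tested on trophozoites seeded at 100 cells/well and held 48 hrs at 37 deg C anaerobically. An ATP-based luminescent kit measured the remaining live cells.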
HepG2 tox-1 = kills HepG2 cells in TGF-b inhibitor counter-screen; Potency, µM (doses to about 46.1 µM), for the others: top-dose activity change, negative = cytotoxicity, actives largely listed as cytotoxic; 410,000 tested, 0.76% active; AID 588856; HepG2 CAGA-GFP viability, ATP luminescence, 18 h; further: potency means the concentration at half of the fitted maximal effect
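CellTiter-Glo luminescence gave cytotoxicity after 18 hours at 37 degrees C. The cells were HepG2 CAGA-GFP in 1% FBS DMEM, stimulated with 500 pg/mL TGF-beta after compound addition. %Activity was normalised to no-cell wells (complete cell-killing) and DMSO (no toxicity), and curves were fitted and classified.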
HT1080 IDH1KD tx = kills HT-1080 cells with IDH1 knockdown | HT-1080 IDH1 knockdown viability, ATP luminescence, 48 h | Potency, µM (doses to about 46.1 µM), inactives show at the highest dose activity, negative = toxicity, hits mostly cytotoxic | 360,000 tested, 2% active | AID 686971;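 further: potency means the concentration at half of the fitted maximal effect; 0% = DMSO wells and -100% = cell-free medium wells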
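Cytotoxicity counter-line: IDH1KD HT-1080, 48 h, CellTiter-Glo. Curves classed by r2, magnitude and activity.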
IL1B secr inh = inflammasome signaling inhibition, IL-1 beta readout; THP-1 LPS/ATP IL-1B secretion, AlphaLISA, 16 h; active compounds read low; AID 743279; activity change, % at 57.5 µM; 360,000 tested, 4.7% active; in the data active means activity change below about -50%; inconclusive means mostly about -30% to -49%; further: on the % scale 0 is the no-effect control and ±100 the full control effect
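Secreted IL-1B measured by AlphaLISA bead assay after 16 h compound exposure of THP-1 cells; compounds (final up to 57.5 uM) added 1 h before LPS (250 ng/mL) and ATP (1.25 mM) stimulation; lower signal means less secretion.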
HT1080-NT tox = kills 2HG-producing HT-1080-NT fibrosarcoma cells; HT-1080-NT fibrosarcoma viability, CellTiter-Glo ATP luminescence, 48 h; Potency, µM (doses to about 46.1 µM), for inactives: at the top dose activity, negative = less viability, actives largely listed as cytotoxic; 360,000 tested, 1.6% active; AID 686970;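 further: NT is the 2HG producing partner of a matched IDH1 knockdown line; potency means the concentration at half of the fitted maximal effect; 0% = DMSO-treated cells and -100% = media-only wells without cells; nearly all actives have a fitted effect of over 55% in size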
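Toxicity toward the 2HG-producing NT line was scored as %Activity, normalised to DMSO and no-cell wells, from CellTiter-Glo luminescence after 48 hours' treatment.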
TGFb inhibitor = blocks TGF-b signaling. AID 588855. Potency, µM (doses to about 46.1 µM), for inactives: top-dose activity, negative = inhibition, usual class: inhibitors. 410,000 tested, 1.2% active. HepG2 CAGA-GFP TGF-b/SMAD3 reporter, GFP fluorescence, 18 h; TGF-beta stimulated, 500 pg/mL final; further: potency means the concentration at half of the fitted maximal effect; on the % scale 0 is the no-effect control and ±100 the full control effect; nearly all actives have a fitted effect of over 65% in size
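Cell-based qHTS in HEPG2 carrying a CAGA-GFP Smad reporter; compounds added before 500 pg/mL final TGF-beta, 18 h incubation at 37 degrees C, GFP fluorescence quantified per cell by imaging cytometry.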
TGFb confirm = confirmation of TGF-b signaling inhibitors in HepG2 reporter cells; shares compounds with TGFb inhibitor; HepG2 CAGA-GFP TGF-b reporter, GFP fluorescence, 18 h; cells stimulated with TGF-beta, 500 pg/mL; Potency, µM (doses to about 46.1 µM), without a hit: at the highest dose activity, negative = inhibition, most hits filed as inhibitors; 1,600 tested, 63% active; AID 720534; further: potency means the concentration at half of the fitted maximal effect; on the % scale 0 is the no-effect control and ±100 the full control effect; nearly all actives have a fitted effect of over 65% in size
HepG2 tox-2 = toxic to HepG2 cells in TGF-b counterscreen. Potency, µM (series often up to 46.1 µM), without a hit: top-dose activity, negative = cytotoxicity, usual class: inhibitors. 1,600 tested, 27% active. HepG2 CAGA-GFP viability, ATP luminescence, 18 h; cells stimulated with TGF-beta, 500 pg/mL. AID 720535. shares compounds with TGFb inhibitor; further: potency means the concentration at half of the fitted maximal effect; on the % scale 0 is the no-effect control and ±100 the full control effect; nearly all actives have a fitted effect of over 70% in size
CCL64 TGFb inh = blocks TGF-b signaling in CCL64 reporter cells; 1,600 tested, 41% active; shares compounds with TGFb inhibitor; Potency, µM (highest dose often 46.1 µM), without a hit: at the top dose activity, negative = inhibition, hits mostly inhibitors; AID 720536; CCL64 CAGA-GFP reporter, TGF-b stimulated, GFP fluorescence, 18 h; further: potency means the concentration at half of the fitted maximal effect; nearly all actives have a fitted effect of over 65% in size
COP TGFb inh = blocks TGF-b signaling in HepG2 COP reporter | Potency, µM (series often up to 46.1 µM), without a hit: top-dose activity, negative = inhibition, most hits filed as inhibitors | shares compounds with TGFb inhibitor | HepG2 COP-GFP TGF-b reporter, GFP fluorescence, 18 h; cells stimulated by added recombinant TGF-beta | 1,600 tested, 3% active; further: potency means the concentration at half of the fitted maximal effect; nearly all actives have a fitted effect of over 70% in size
* marks the source's active call; other numbers are inactive results; ? = inconclusive; nt = no result shown. Unless noted, the call rests on the fitted dose curve; in most records, active means well fitted curve in the direction sought with a large enough effect; inconclusive means small, poorly fitted or top-dose-only effect, or another doubt; inactive means no such curve, though single readings can be large; an effect the other way counts as inactive or inconclusive.

SMILES	Giardia kill	HepG2 tox-1	HT1080 IDH1KD tx	IL1B secr inh	HT1080-NT tox	TGFb inhibitor	TGFb confirm	HepG2 tox-2	CCL64 TGFb inh	COP TGFb inh
O=C(O)COc1ccc(/C=N/NC(=O)COc2nsnc2N2CCOCC2)cc1	8.5	-0.2%	26.6%	-9.5	28.1%	-4.5%	nt	nt	nt	nt
O=C(C1CCC(CNS(=O)(=O)c2cccc3nsnc23)CC1)N1CC=C(c2ccccc2)CC1 (stereo unspecified)	-7.3	-52.2%	?	19.3	-13.5%	8.91µM*	?	?	?	11.6%
Cc1cc(C)c(S(=O)(=O)Nc2ccc3c4c(cccc24)CC3)c(C)c1	7.2	-38.7%	1.03µM*	9.8	?	8.91µM*	11.6µM*	?	9.2µM*	32.9%
Cc1nc2c(C)cccc2cc1C(=O)N/N=C/c1ccc(O)cc1	23.3	0.2%	?	-9.3	?	-26.7%	nt	nt	nt	nt
COc1ccc(/C=C2\N=C3CCCCCN3C2=O)cc1OC	3.8	-17.4%	-12.1%	27.4	-0.9%	0.0%	nt	nt	nt	nt
O=C(c1ccc(Cl)cc1)C(CN1CCCCC1)c1ccccc1 (stereo unspecified)	6.3	5.62µM*	2.59µM*	-103.3*	5.8µM*	5.62µM*	13µM*	18.4µM*	2.31µM*	?
Cn1c(SCC(=O)NCC2CCCO2)nnc1-c1cccc(NC(=O)c2ccccc2F)c1 (stereo unspecified)	12.0	-0.4%	-1.9%	28.1	6.0%	3.1%	nt	nt	nt	nt
CC1=CC(C)C(C[N+]2(C)CCCCC2)C(C)C1 (stereo unspecified)	9.7	-8.1%	3.5%	-11.1	2.5%	4.4%	nt	nt	nt	nt
Cc1[nH]c2c(Br)cccc2c1[C@H]1[C@@H](CC#N)C1(C)C	-14.2	-16.6%	?	26.7	?	?	nt	nt	nt	nt
O=C(Nc1cccc(Cl)c1)Nc1cc(S(=O)(=O)N2CCCCC2)ccc1Cl	-14.7	1.9%	25.9µM*	-88.4*	?	10µM*	4.11µM*	?	4.61µM*	73.2%
CN(CCC#N)C(=O)COC(=O)c1ccc(Cl)c(S(N)(=O)=O)c1	2.3	-7.2%	15.2%	-6.3	17.1%	-8.9%	nt	nt	nt	nt
O=C(Cc1ccccc1F)N1CCC(c2nc3c(nnn3Cc3cccc(Cl)c3)c(=O)[nH]2)CC1	nt	-39.9%	nt	nt	nt	?	nt	nt	nt	nt
c1ccc(Sc2ncnc3ccccc23)cc1	-8.1	-35.6%	?	nt	-25.8%	10µM*	10.3µM*	?	?	39.5%
CC(C)C[C@H](NC(=O)c1nc[nH]c1C(=O)N1CCN(c2ccccc2)CC1)C(=O)OC(C)(C)C	4.2	-32.3%	-7.2%	-25.2	-17.8%	?	-8.5%	-3.2%	-24.0%	5.2%
O=C(NCc1ccncc1)c1ccc2nc(Cc3ccccc3F)oc2c1	3.4	1.7%	-22.4%	-7.3	-16.4%	?	?	-14.5%	15.6%	-17.6%
O=S(=O)(CCOc1ccccc1)c1nc2ccccc2[nH]1	-15.4	-33.0%	?	-25.6	?	15.8µM*	6.51µM*	23.1µM*	16.4µM*	?
CC(=O)Oc1c(I)cc(I)cc1C(=O)Nc1ccc(Cl)cc1	-6.2	-35.8%	20.6µM*	-86.6*	20.6µM*	5.01µM*	4.61µM*	8.2µM*	6.51µM*	45.1%
Cc1cc(NC(=S)NC(=O)C2CC2)ccc1Br	4.9	-2.1%	-8.1%	24.0	-10.6%	3.98µM*	0.82µM*	0.461µM*	?	25.1%
O=c1oc(-c2cc3ccccc3o2)nc2sc3c(c12)CCCC3	2.4	0.1%	-10.7%	3.5	-4.7%	10.9%	nt	nt	nt	nt
COc1ccc(C(=O)C(CN2CCOCC2)c2ccccc2)cc1F (stereo unspecified)	6.5	-104.1%	11.6µM*	-101.2*	?	3.98µM*	?	14.6µM*	7.31µM*	17.1%
CCN(CC)CCOC(=O)/C=C/c1ccccc1	-10.7	-17.8%	0.5%	-5.5	1.3%	-15.0%	nt	nt	nt	nt
O=C(/C=C/c1cccs1)NC(=S)NNC(=O)c1ccccc1O	?	-20.2%	?	112.3	-19.4%	-18.0%	nt	nt	nt	nt
CCc1nc(N)nc(N)c1-c1ccc(N(C)Cc2ccccc2)c([N+](=O)[O-])c1	-16.0	-37.7%	0.651µM*	-97.8*	?	0.708µM*	?	0.291µM*	29.1µM*	82.3%
COc1ccc(-c2csc(NC(C)c3nc4cc(C(F)(F)F)ccc4n3CCOCCO)n2)cc1 (stereo unspecified)	9.6	-22.7%	?	?	-24.3%	12.6µM*	23.1µM*	?	?	4.8%
COc1ccc(C2=NN(C(=O)c3ccccc3)C(c3cccc([N+](=O)[O-])c3)C2)cc1 (stereo unspecified)	?	-0.2%	-2.4%	-8.2	-4.6%	-22.7%	nt	nt	nt	nt
CCOCCCn1c(SCC(=O)NCCCOC)nc2c(sc3ccccc32)c1=O	nt	1.7%	nt	nt	nt	1.9%	nt	nt	nt	nt
O=C(NCC(=O)N1CC=C(c2ccccc2)CC1)c1ccc(OC(F)F)cc1	-18.6	-2.3%	-16.3%	25.3	?	-3.2%	nt	nt	nt	nt
